The source made the active and inactive calls. A call without a number means that no potency is given here. Calls follow the shape of the dose curve; as a rule, active = well fitted activation curve with a large enough effect in the repeat runs; inconclusive = weak or mixed curves; inactive = flat fitted curve, though single readings scatter.

The values below come from PubChem BioAssay (Tox21).

KiSS-1 receptor (Homo sapiens), sequence (Q969F8 whole entry, looked up): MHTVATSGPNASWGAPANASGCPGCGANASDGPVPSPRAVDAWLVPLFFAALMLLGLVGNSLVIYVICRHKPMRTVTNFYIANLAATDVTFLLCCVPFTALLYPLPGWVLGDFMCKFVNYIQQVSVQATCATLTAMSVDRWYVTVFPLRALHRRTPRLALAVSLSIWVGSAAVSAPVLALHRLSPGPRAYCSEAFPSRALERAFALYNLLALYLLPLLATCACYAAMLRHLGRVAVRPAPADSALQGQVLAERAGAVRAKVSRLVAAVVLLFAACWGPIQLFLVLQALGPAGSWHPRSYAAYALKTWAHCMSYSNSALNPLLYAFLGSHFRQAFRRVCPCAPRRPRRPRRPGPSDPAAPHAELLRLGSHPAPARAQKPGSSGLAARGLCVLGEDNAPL

This assay concerns the target KiSS-1 receptor (Homo sapiens) (UniProt Q969F8). In words: Human kisspeptin (KISS1R) small molecule agonists, calcium flux assay in KISS1R-HEK293 cells (AID 1920064). The note with it: KISS1R-HEK293, calcium flux fluorescence, agonist; series mostly up to 76.8 µM. The gist of the method:
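Cells plated and incubated 18 h; dye added, 1 h at 37 C; compounds in DMSO pinned in; signal read at 480/540 nm every second for 3 min. Each compound tested at 15 concentrations in triplicate.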
Background: Calcium assays in cells follow changes in intracellular calcium, usually with a dye or a luminescent sensor.
`ClCBr`: the Potency result is “inactive”.

Take `O=C1CN=C(c2ccccc2)c2cc([N+](=O)[O-])ccc2N1`: the Potency entry was “inactive”.

In the case of `C#CC(C)(C)O`, the Potency entry was “inactive”.

As for `Brc1cccc(-c2ccccc2)c1`, the Potency entry was “inactive”.

For `CC[N+]1(CCOC(=O)C(O)(c2ccccc2)c2ccccc2)CCCCC1`, the Potency entry is “inactive”.

With `CCCCOC(=O)c1ccccc1N`, the Potency result was “inactive”.

For `ClCCCCBr`, the Potency entry is “inactive”.

Consider `O=S(=O)(Cl)c1ccccc1`, for which the Potency entry is “inactive”.

Regarding `CC(C)CC(N(C)C)C1(c2ccc(Cl)cc2)CCC1` (centres undefined), the Potency entry is “inactive”.

With `C[N+]1(CCC(C(N)=O)(c2ccccc2)c2ccccc2)CCCCC1`, the Potency result was “inactive”.

For `Nc1ccc([N+](=O)[O-])cc1[N+](=O)[O-]`, the Potency result is “inactive”.

Take `ClCCCCCCCl`: the Potency result is “inactive”.

`CCNc1nc(NC(C)C(C)C)nc(SC)n1` (centres undefined): the Potency entry is “inactive”.

Regarding `CC(C)CC(C)Nc1ccc(Nc2ccccc2)cc1` (centres undefined), the Potency entry is “inactive”.

In the case of `CC1(C)COP(Oc2ccccc2)OC1`, the Potency entry was “inactive”.

`CNC(=O)O/N=C(\C)SC`: the Potency entry was “inactive”.

For the compound `C[C@H](N)C(=O)c1ccccc1`, the Potency result is “inactive”.

In the case of `O=C1OC(=O)C2C1C1(Cl)C(Cl)=C(Cl)C2(Cl)C1(Cl)Cl` (centres undefined), the Potency entry is “inactive”.

For the compound `Nc1cc2c3c(c1)C(c1ccccc1)=N[C@@H](NC(=O)c1cccnc1)C(=O)N3CC2`, the Potency result is “inactive”.

Consider `O=C(Nc1ccc(F)cc1F)c1cccnc1Oc1cccc(C(F)(F)F)c1`, for which the Potency entry is “inactive”.

For the compound `CC(C)C(Br)C(=O)NC(N)=O` (centres undefined), the Potency result is “inactive”.

For the compound `CCC1(c2cccc(O)c2)CCCCN(C)C1` (centres undefined), the Potency result was “inactive”.

In the case of `Fc1ccc(C2(Cn3cncn3)OC2c2ccccc2Cl)cc1` (centres undefined), the Potency result is “inactive”.

On to `O=C(O)[C@H](O)[C@@H](O)C(=O)O`, for which the Potency result was “inactive”.

On to `CN1C(=O)COc2c(C(=O)NC3CN4CCC3CC4)cc(Cl)cc21` (centres undefined), for which the Potency result was “inactive”.

For the compound `COc1c2c(cc3c1OCO3)CCN(C)C2`, the Potency result was “inactive”.

Take `O=[N+]([O-])c1cc(Cl)c(Cl)cc1Cl`: the Potency entry is “inactive”.

As for `ClC(Cl)C(Cl)(Cl)Cl`, the Potency result was “inactive”.

As to `c1ccc(Nc2ccc(Nc3ccccc3)cc2)cc1`, the Potency result is “inactive”.

Turning to `Cc1cnc2c(C(=O)O)c(Cl)ccc2c1`, the Potency entry was “inactive”.

`Cc1ccn2nc(S(=O)(=O)Nc3c(F)cccc3F)nc2n1`: the Potency result was “inactive”.

For `CCCCC(CC)COP(=O)(Oc1ccccc1)Oc1ccccc1` (centres undefined), the Potency result is “inactive”.

Consider `C[C@]12CC[C@@H]3c4ccc(OC(=O)N(CCCl)CCCl)cc4CC[C@H]3[C@@H]1CC[C@@H]2O`, for which the Potency entry is “inactive”.

Turning to `CC(C)(N)Cc1ccc(Cl)cc1`, the Potency entry is “inactive”.

Regarding `N#Cc1c2ccccc2cc2ccccc12`, the Potency result is “inactive”.

Regarding `N#Cc1c[nH]cc1-c1cccc2c1OC(F)(F)O2`, the Potency entry was “inactive”.

As for `C=CC(=O)OCC`, the Potency result is “inactive”.

Turning to `CNC(=O)O/N=C(\C)C(C)S(C)(=O)=O` (centres undefined), the Potency result is “inactive”.

As to `Cc1ccc2cc3c(ccc4ccccc43)c3c2c1CC3`, the Potency result was “inactive”.
